CIT2-GFP yeast – modulators of TOR pathway CIT2-GFP in S. cerevisiae; S. cerevisiae CIT2-GFP strain, flow cytometry, 3 h; 100 means same as DMSO wells; GFP response vs DMSO, % at 10 µM; 320,000 compounds, 0.065% hits; AID 2029;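 active = GFP response relative to DMSO above a set limit, near the screen mean plus 3 SD, cut at about 150% in these data; inconclusive = Fewer than 70 cells measured for a yeast strain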;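 also: ratio of well median GFP fluorescence to mean of DMSO wells on the plate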
MEP2 TOR yeast – yeast TOR pathway MEP2-GFP modulation | S. cerevisiae MEP2-GFP strain, flow cytometry GFP, 3 h; 100% = DMSO control level | GFP response vs DMSO, % at 10 µM | 330,000 compounds, 0.51% hits | AID 2016;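 active = GFP response versus DMSO above a set limit, roughly screen mean plus 3 SD, cut at about 180% in these data; inconclusive = fewer than 70 cells counted for a yeast strain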;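 also: median GFP fluorescence of the barcode-gated MEP2-GFP cells per well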
AGP1-GFP MLPCN – alters AGP1-GFP fluorescence in TOR pathway yeast screen; GFP response vs DMSO, % at 10 µM; S. cerevisiae AGP1-GFP multiplex flow cytometry, 3 h; GFP as percent of DMSO wells; AID 2066; 320,000 compounds, 0.02% hits;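 active = GFP response relative to DMSO above a set limit, near screen average plus 3 SD, cut at about 150% in these data; inconclusive = fewer than 70 cells counted for the yeast strain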;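 also: median GFP channel fluorescence of the gated AGP1 strain per well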
RPL19A-GFP yeast – modulators of TOR pathway RPL19A-GFP in S. cerevisiae; S. cerevisiae RPL19A-GFP strain, flow cytometry, 3 h; active compounds read low; percent response vs DMSO, % at 10 µM; 330,000 compounds, 0.3% hits;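 active = percent response vs DMSO below 50%; inconclusive = fewer than 70 events counted for the yeast strain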;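 also: median channel GFP fluorescence of the barcoded RPL19A-GFP strain; ratio of sample median GFP to plate DMSO average so 100% = DMSO; lower means less RPL19A-GFP as with rapamycin TOR inhibition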
LAP4 TOR yeast – yeast TOR pathway LAP4-GFP modulation; S. cerevisiae LAP4-GFP multiplex, flow cytometry GFP, 3 h; median GFP as percent of DMSO wells; GFP response vs DMSO, % at 10 µM; 320,000 compounds, 0.34% hits;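 active = GFP response vs DMSO above a set limit, about the screen mean plus 3 SD, cut at about 150% in these data; inconclusive = under 70 cell events counted for the yeast strain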
VLA-4 inh – inhibition in a human VLA-4 binding assay. VLA-4 expressing cells, ligand binding flow cytometry. 330,000 compounds, 0.2% hits. inhibition, % (about 7 µM as worked out from the volumes in the protocol). P13612; in the data active = inhibition above about 50%
Target sequence (P13612 whole entry, looked up): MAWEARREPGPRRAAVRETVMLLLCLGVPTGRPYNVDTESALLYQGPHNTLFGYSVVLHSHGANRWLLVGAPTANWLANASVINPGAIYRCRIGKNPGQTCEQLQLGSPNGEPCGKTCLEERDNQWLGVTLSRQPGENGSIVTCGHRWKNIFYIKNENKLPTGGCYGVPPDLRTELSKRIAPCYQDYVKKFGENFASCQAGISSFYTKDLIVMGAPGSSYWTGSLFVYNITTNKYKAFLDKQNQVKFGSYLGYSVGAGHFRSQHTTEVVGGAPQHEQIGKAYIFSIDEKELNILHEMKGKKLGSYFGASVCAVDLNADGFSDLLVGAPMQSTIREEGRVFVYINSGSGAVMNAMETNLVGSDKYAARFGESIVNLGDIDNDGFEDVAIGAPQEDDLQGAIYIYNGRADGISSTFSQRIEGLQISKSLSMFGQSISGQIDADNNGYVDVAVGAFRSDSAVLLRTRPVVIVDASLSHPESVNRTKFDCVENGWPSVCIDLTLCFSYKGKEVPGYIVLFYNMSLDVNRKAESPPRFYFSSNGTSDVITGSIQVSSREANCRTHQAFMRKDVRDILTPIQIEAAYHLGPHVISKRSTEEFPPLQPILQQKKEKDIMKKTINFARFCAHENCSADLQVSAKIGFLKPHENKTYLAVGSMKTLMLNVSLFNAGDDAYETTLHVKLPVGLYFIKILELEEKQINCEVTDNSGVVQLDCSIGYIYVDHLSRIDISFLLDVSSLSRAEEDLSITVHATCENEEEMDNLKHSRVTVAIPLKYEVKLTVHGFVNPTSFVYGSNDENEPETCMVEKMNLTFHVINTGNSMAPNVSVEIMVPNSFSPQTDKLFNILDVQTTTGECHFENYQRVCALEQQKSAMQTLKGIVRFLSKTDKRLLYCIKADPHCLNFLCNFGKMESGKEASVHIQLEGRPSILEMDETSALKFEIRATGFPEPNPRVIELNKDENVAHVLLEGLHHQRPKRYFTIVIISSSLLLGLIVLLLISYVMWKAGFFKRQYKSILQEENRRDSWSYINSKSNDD
An asterisk follows results filed as active; i = inactive; ? = inconclusive; . = no result given; [ ] = remark or other dose. An excerpt weighted towards active compounds, which were near 1.1% of everything screened.

SMILES | CIT2-GFP yeast | MEP2 TOR yeast | AGP1-GFP MLPCN | RPL19A-GFP yeast | LAP4 TOR yeast | VLA-4 inh
Cc1ccc2nc(NC(=O)[C@H](C)N3C(=O)C4CC=CCC4C3=O)sc2c1 (stereo partly drawn) | 103 | 100 | 109 | 102 | 106 | 12
Nn1c(SCC(=O)Nc2ccccc2C(F)(F)F)nncc1=O | 99 | 100 | 104 | 98 | 112 | 5
COc1ccccc1/C=C/C=N/NC(=O)c1cccs1 | 78 | 92 | 93 | 96 | 156* | 11
COCCNC(=O)CCn1c(=O)oc2ccccc21 | ? | 499*[may fluoresce violet] | ? | 50*[may fluoresce violet] | 104 | 25
CCCCOc1ccc(N2C(N)=NC(N)=NC23CCCCC3)cc1 | 106 | 119 | 112 | 106 | 99 | -2
COc1cccc(CC(=O)OC(C)C(=O)Nc2ncc(Cl)cc2Cl)c1 (stereo not drawn) | 64 | 86 | 83 | 68 | 170* | -10
S=C(Nc1ccc(Br)cc1)N1CCN(c2ccccn2)CC1 | 94 | 105 | 94 | 105 | 97 | 21
Cc1ccc(C)c(NC(=O)CN(C)C(=O)C2COc3ccccc3O2)c1 (stereo not drawn) | 53 | 112 | 36 | 93 | 104 | -1
Cc1cccn2c(=O)c3cc(C(=O)NCCN4CCOCC4)c(=N)n(CCN4CCOCC4)c3nc12 | ? | ? | ? | 44*[may fluoresce violet] | 83 | -1
CN1CCCN(C(=O)CNC(=O)c2ccc(Cl)cc2Cl)CC1 | 97 | 102 | 99 | 96 | 97 | -10
COc1ccc(OCCCC(=O)Nc2cc(S(=O)(=O)N3CCCCC3)ccc2C)cc1 | 105 | 104 | 104 | 102 | 106 | 1
O=C(N/C(=C\c1ccc(Br)cc1)c1nc2ccccc2[nH]1)c1ccco1 | ? | 217*[may fluoresce violet] | ? | 33*[may fluoresce violet] | 97 | 7
Cc1c(C)c2ccc(OS(C)(=O)=O)cc2oc1=O | ? | 351*[may fluoresce violet] | 21 | 47*[may fluoresce violet] | 71 | -32
O=C(Nc1cc(F)c(Br)cc1F)c1ccc(Cl)cc1 | 126 | 260* | 139 | 78 | 154* | -5
O=C(NNC(=O)c1ccc(NC(=O)C2CC2)cc1)c1ccc(F)cc1 | 114 | 111 | 106 | 126 | 79 | 3
Cc1ccc(C(C[N+](=O)[O-])Sc2ccc(N)cc2)cc1 (stereo not drawn) | 90 | 101 | 97 | 89 | 201* | 20
CCn1c(SCC(=O)N2CCCCC2C)nc2c1c(=O)n(C)c(=O)n2C (stereo not drawn) | ? | ? | ? | 49*[may fluoresce violet] | 81 | 3
O=C(N/C(=C\c1ccc(Cl)cc1)C(=O)N1CCCCC1)c1ccco1 | ? | 476*[may fluoresce violet] | 14 | 64 | 91 | 9
Nc1ccc2nc(-c3ccc(-c4nc5ccc(N)cc5[nH]4)cc3)[nH]c2c1 | 84 | 120 | 34 | 121 | 151* | 4
CC(=O)c1ccccc1NCC(=O)Nc1ccc(C)cc1 | 217* | 299* | 118 | 118 | 226* | i
COCCCNC(=O)c1cc2c(-c3ccc(Cl)cc3)nn(C)c2s1 | 97 | 102 | 100 | 100 | 101 | -5
COC(=O)c1ccc(C2Nc3cccc4cccc(c34)N2)cc1 | 74 | 102 | 102 | 96 | 152* | 5
Cc1cc(S(=O)(=O)Nc2ccc(N3CCOCC3)cc2)ccc1Br | 102 | 100 | 101 | 102 | 92 | 13
O=[N+]([O-])c1ccc(C2Nc3cccc4cccc(c34)N2)cc1 | 109 | 107 | 104 | 103 | 88 | -8
COc1ccc2nc(C)cc(Sc3nc4ccccc4s3)c2c1 | ? | 675*[may fluoresce violet] | ? | 43*[may fluoresce violet] | 65 | -96
SMILES | CIT2-GFP yeast | MEP2 TOR yeast | AGP1-GFP MLPCN | RPL19A-GFP yeast | LAP4 TOR yeast | VLA-4 inh
C[C@H]1CN([C@@H](C)CO)C(=O)c2cc(NC(=O)C3CCCCC3)ccc2O[C@H]1CN(C)S(=O)(=O)c1ccccc1 | . | . | . | . | . | 2
O=C(COc1ccc2c3c(c(=O)oc2c1)CCC3)N1CCCCC1 | 96 | 103 | 93 | 101 | 97 | 5
O=C(Nc1cccc(-c2csc(Nc3cccc(C(F)(F)F)c3)n2)c1)c1ccccc1 | 107 | 100 | 93 | 102 | 141 | 0
COc1ccc(Cl)cc1NC(=O)CN(C)C(=O)c1cc2c(s1)CCC(C)C2 (stereo not drawn) | 93 | 95 | 90 | 94 | 93 | 12
O=C(ONC1=NCCCCC1)c1ccc(Cl)cc1 | ? | 351*[may fluoresce violet] | 44 | . | 179*[may fluoresce violet] | -1
COc1ccc(N2CC(C(=O)Nc3ccncc3)CC2=O)cc1 (stereo not drawn) | 99 | 110 | 98 | 104 | 101 | 3
CCc1c(O)nc(SCc2ccccc2)n(C(C)CC)c1=O (stereo not drawn) | ? | 210*[may fluoresce violet] | ? | 16*[may fluoresce violet] | 84 | 0
C#Cc1ccc([C@H]2C=C(C(=O)NCc3ccccc3)O[C@@H](OCc3ccc(CO)cc3)C2)cc1 | 70 | 92 | 79 | 98 | 123 | 6
O=C(NC1CCCCC1)c1cc(-c2cccs2)on1 | 87 | 100 | 94 | 98 | 105 | 4
O=C(COc1ccccc1)Nc1c2c(nn1-c1ccccc1)CS(=O)C2 (stereo not drawn) | 90 | 91 | 124 | 82 | 165* | 3
COc1ccc(CNC(=O)C2CCN(S(=O)(=O)c3cccc4nsnc34)CC2)cc1 | ? | 146 | ? | 15*[may fluoresce violet] | 83 | 5
C=CCn1c(SCC(=O)N(CC)C2CCS(=O)(=O)C2)nc2cc(C(=O)O)ccc2c1=O (stereo not drawn) | 96 | 113 | 105 | 103 | 107 | 3
CN(C)C(C(=O)NC1CCCCC1)c1ccc(Cl)cc1 (stereo not drawn) | ? | ? | ? | 13*[may fluoresce violet] | ? | 1
CC(C)Cc1ccc(CN2CCCC(NC(=O)CCN3CCCO3)C2)cc1 (stereo not drawn) | 96 | 97 | 98 | 99 | 107 | -21
COc1ccc(C2=Nn3c(nnc3-c3cc(C)[nH]n3)SC2)cc1 | ? | 214*[may fluoresce violet] | ? | 18*[may fluoresce violet] | 70 | -9
c1ccc2c(c1)ncn2Cc1nnc2sc(-c3ccc4c(c3)OCO4)nn12 | ? | 554*[may fluoresce violet] | . | 38*[may fluoresce violet] | 110 | 7
CCCn1c(SCC(=O)NC(C)C)nc2sc3c(c2c1=O)CCC3 | 92 | 102 | 93 | 95 | 92 | 1

Screening results deposited in PubChem BioAssay by NMMLSC.
